In PubChem BioAssay (NCATS):
Inconclusive results are not listed. Calls of active or inactive are those of the source. Calls follow the shape of the dose curve; as a rule, active = well fitted inhibition curve with a large enough effect; inconclusive = small, poorly fitted or top-dose-only effect; inactive = flat fitted curve, though single readings scatter.

Legend:
Assay in all cases: qHTS profiling for inhibitors of Plasmodium falciparum proliferation (AID 504749); also: nearly all actives have a fitted effect of over 60% in size
Settings in all cases: P. falciparum in erythrocytes, SYBR Green DNA, 72 h; series mostly up to 28.7 µM
CP191 = tested on: CP191
In short: (§1)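 Parasite proliferation within erythrocytes, 72 h exposure. Endpoint: SYBR Green I fluorescence after overnight lysis at room temperature. Controls: 0.29 uM artemisinin, DMSO.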

CP192 = tested on: CP192
In short: as §1

CP194 = tested on: CP194
In short: as §1

CP201 = tested on: CP201
In short: as §1

CP203 = tested on: CP203
In short: as §1

CP211 = tested on: CP211
In short: as §1

CP215 = tested on: CP215
In short: as §1

CP217 = tested on: CP217
In short: as §1

CP237 = tested on: CP237
In short: as §1

CP238 = tested on: CP238
In short: as §1

Measured: Potency
Potency is read from the fitted curve at half-maximal effect.

Nc1ccc(S(=O)(=O)Nc2ccccc2)cc1
inactive: all assays above

Cc1ncc(COP(=O)(O)O)c(C=O)c1O
inactive: all assays above

CCOC(=O)[C@H](CCc1ccccc1)N[C@@H](C)C(=O)N1C(=O)N(C)C[C@H]1C(=O)O
inactive: all assays above

Cn1c(=O)c2c(ncn2CC2OCCO2)n(C)c1=O
inactive: all assays above

CN1CCC[C@@H]1Cc1c[nH]c2ccc(CCS(=O)(=O)c3ccccc3)cc12
inactive: CP192
active: CP191 5010 nM

O=C(CCCN1CCN(c2ccccn2)CC1)c1ccc(F)cc1
inactive: all assays above

Nc1nc2c(ncn2CCC(CO)CO)c(=O)[nH]1
inactive: all assays above

Cc1cc(C(C#N)c2ccc(Cl)cc2)c(Cl)cc1NC(=O)c1cc(I)cc(I)c1O (centres undefined)
inactive: all assays above

CC(=O)NC(Cc1ccccc1)C(=O)O (centres undefined)
inactive: all assays above

OCC(O)CN1CCN(c2ccccc2)CC1 (centres undefined)
inactive: all assays above

Cc1cccc(Nc2cc(Cl)nc(SCC(=O)O)n2)c1C
inactive: all assays above

CC(=O)Oc1ccc(C2(c3ccc(OC(C)=O)cc3)C(=O)Nc3ccccc32)cc1
inactive: all assays above

CC1=C(/C=C/C(C)=C/C=C/C(C)=C/C(=O)O)C(C)(C)CCC1
inactive: all assays above

CCN(CC)CCNC(=O)c1cc(Cl)c(N)cc1OC
inactive: all assays above

COC(=O)C1=C(C)NC(C)=C(C(=O)OC)C1c1ccccc1[N+](=O)[O-]
inactive: all assays above

CCCCCCCCCCCCCCCCCCOCC(O)CO (centres undefined)
inactive: all assays above

O=C(O)CN1C(=O)c2cccc3cccc(c23)C1=O
inactive: all assays above

CCCCC(CC)COC(=O)c1ccccc1O (centres undefined)
inactive: all assays above

CCCCCCCCCCCCOS(=O)(=O)O
inactive: all assays above

O=C1NC(=O)[C@@]2(CCOc3ccc(F)cc32)N1
inactive: all assays above

O=C1O[C@H]([C@@H](O)CO)C(O)=C1O
inactive: all assays above

Oc1cccc(O)c1
inactive: all assays above

CC1(C)CO[C@@H](CC(=O)O)CN1
inactive: all assays above

OCCN1CCN(CCCN2c3ccccc3Sc3ccc(Cl)cc32)CC1
active: CP191 3160 nM
inactive: CP192

Cc1ccc2nc(N)[nH]c(=O)c2c1Sc1ccncc1
inactive: CP192 | CP194 | CP201 | CP203
active: CP191 2510 nM

O=S(=O)(O)NC1CCCCC1
inactive: all assays above

COc1ccc(S(=O)(=O)Nc2nnc(CC(C)C)s2)cc1
inactive: all assays above

CC[C@@]1(c2ccccc2)NC(=O)N(C)C1=O
inactive: all assays above

CCCOC(=O)c1ccccc1
inactive: all assays above

O=C(O)c1ccccc1-c1ccc(C(F)(F)F)cc1
inactive: all assays above

CC(O)COc1ccccc1 (centres undefined)
inactive: all assays above

CCOC(=O)c1ccc(O)cc1
inactive: all assays above

CCCCOC(=O)c1ccc(O)cc1
inactive: all assays above

COc1cc(C)c(Cc2cnc(N)nc2N)cc1OC
inactive: all assays above

Cc1cccc(C)c1NC(=O)CN(CC(=O)O)CC(=O)O
inactive: all assays above

Cc1cc(CC(=O)O)n(C)c1C(=O)c1ccc(Cl)cc1
inactive: all assays above

O=C(O)CC(O)C(=O)O (centres undefined)
inactive: all assays above

CC(=O)Nc1ccc(/C=N/NC(N)=S)cc1
inactive: all assays above

NC(=O)NNc1ccccc1
inactive: all assays above

NC(=O)NC(=O)Cc1ccccc1
inactive: all assays above

NCC(=O)CCC(=O)O
inactive: all assays above

CCCCN(CCCC)CC(O)c1cc(Cl)cc2c1-c1ccc(Cl)cc1/C2=C/c1ccc(Cl)cc1 (centres undefined)
active: CP191 28.2 nM | CP192 47.8 nM | CP194 47.8 nM | CP201 151 nM | CP203 19 nM | CP211 53.6 nM | CP215 42.6 nM | CP217 35.5 nM | CP237 11.2 nM | CP238 28.2 nM

N[C@@H](CSCCCO)C(=O)O
inactive: all assays above

Cc1cc2c(cc1S(N)(=O)=O)S(=O)(=O)CCC2
inactive: all assays above

Nc1ccc(S(=O)(=O)NC(=O)c2ccccc2)cc1
inactive: all assays above

COc1ccc2c(c1)C(=O)N(CCc1ccc(S(=O)(=O)NC(=O)NC3CCCCC3)cc1)C(=O)C2(C)C
inactive: all assays above

O=S(=O)(O)c1cc(I)c(O)c2ncccc12
inactive: all assays above

O=C(O)[C@@H]1CSCN1
inactive: all assays above

C[C@](N)(Cc1ccc(O)cc1)C(=O)O
inactive: all assays above

Nc1ncnc2c1ncn2[C@@H]1O[C@H](CO)[C@@H](O)[C@H]1O
inactive: all assays above

CCCCCCCCCCCCCCCC(=O)NCCO
inactive: all assays above

O=C(O)COc1nn(Cc2ccccc2)c2ccccc12
inactive: all assays above

O=C(O)c1ccccc1O
inactive: all assays above

[O-][n+]1cccc(CO)c1
inactive: all assays above

CC12CCC(CC1)C(C)(C)O2
inactive: all assays above

CCCCN(CCCC)CCCOC(=O)c1ccc(N)cc1
inactive: all assays above

NS(=O)(=O)c1cc2c(cc1Cl)NC(CSCc1ccccc1)=NS2(=O)=O
inactive: all assays above

CCCCc1ncc(/C=C(\Cc2cccs2)C(=O)O)n1Cc1ccc(C(=O)O)cc1
inactive: all assays above

C[C@H]1O[C@@H](n2cc(F)c(=O)[nH]c2=O)[C@H](O)[C@@H]1O
inactive: all assays above

CCN(CC)CCSC(=O)C(c1ccccc1)c1ccccc1
inactive: all assays above

NCCNCCNCCNCCN
inactive: all assays above

COc1cc2[nH]c(=O)[nH]c(=O)c2cc1OC
inactive: all assays above

CCCn1cnc2c1c(=O)n(CCCCC(C)=O)c(=O)n2C
inactive: all assays above

O=C1c2c(O)cccc2Cc2cccc(O)c21
inactive: all assays above

Nc1ccc(S(=O)(=O)Nc2ccc(Cl)nn2)cc1
active: CP191 1120 nM
not listed: CP217 | CP238
inactive: all other assays above

O=C(O)c1ccccn1
not listed: CP215
inactive: all other assays above

O=c1cc(CO)occ1O
inactive: all assays above

COc1cc(C(=O)N2CCOCC2)cc(OC)c1OC
inactive: all assays above

O=c1[nH]c(=O)c2[nH]c(=O)[nH]c2[nH]1
inactive: all assays above

CC1(C)OC(=O)NC1=O
not listed: CP215
inactive: all other assays above

CC(C)(C)C(=O)NCCCC(=O)O
not listed: CP211
inactive: all other assays above

O=C1OC(OC(=O)c2cccnc2Nc2cccc(C(F)(F)F)c2)c2ccccc21 (centres undefined)
inactive: all assays above

NCCNCCNCCN
not listed: CP215
inactive: all other assays above

C#CCN(C)Cc1ccccc1
not listed: CP215
inactive: all other assays above

Cc1c(Cl)cccc1Nc1ccccc1C(=O)O
inactive: all assays above

NC(CSCC(=O)O)C(=O)O (centres undefined)
not listed: CP215
inactive: all other assays above

O=c1cc[nH]c(=S)[nH]1
not listed: CP215
inactive: all other assays above

O=C1NS(=O)(=O)c2ccccc21
inactive: all assays above

CC(=O)CCC(=O)O
inactive: all assays above

CC1(C)[C@@H]2CC[C@@]1(C)C(=O)C2
inactive: all assays above

CCCCOc1cc(C(=O)OCCN(CC)CC)ccc1N
inactive: all assays above

CCC(=O)Nc1ccc(O)cc1
inactive: all assays above

CCn1cc(C(=O)O)c(=O)c2cnc(N3CCNCC3)nc21
not listed: CP215
inactive: all other assays above

CC(C)(C)NCC(O)COc1ccc(NC(=O)NC2CCCCC2)cc1 (centres undefined)
inactive: all assays above

CC(O)CN(CCN(CC(C)O)CC(C)O)CC(C)O (centres undefined)
inactive: all assays above

COc1ccc(Cl)cc1C(=O)NCCc1ccc(S(=O)(=O)NC(=O)NC2CCCCC2)cc1
not listed: CP215
inactive: all other assays above

COc1ccccc1O
inactive: all assays above

O=C(Oc1ccccc1C(=O)O)c1ccccc1O
inactive: all assays above

Cc1ccc(C(C)C)cc2c(C)ccc1-2
not listed: CP215
inactive: all other assays above

CC1=C(CC(=O)O)c2cc(F)ccc2/C1=C\c1ccc(S(C)=O)cc1 (centres undefined)
inactive: all assays above

Nc1ccc(S(=O)(=O)Nc2nccs2)cc1
inactive: all assays above

O=Cc1ccccc1C=O
not listed: CP215
inactive: all other assays above

Cc1cc(O)cc2c1O[C@](C)(CCC[C@H](C)CCC[C@H](C)CCCC(C)C)CC2
not listed: CP215 | CP237
inactive: all other assays above

C[C@@H]1CN(c2c(F)c(F)c3c(=O)c(C(=O)O)cn(C4CC4)c3c2F)C[C@H](C)N1
inactive: all assays above

CCC(=O)c1ccc(O)cc1
inactive: all assays above

C=Cc1c(C)c2cc3[nH]c(cc4nc(cc5nc(cc1[nH]2)C(C)=C5CCC(=O)O)C(CCC(=O)O)=C4C)c(C)c3C=C
inactive: all assays above

CN(C)CCN(Cc1ccccc1)c1ccccn1
active: CP237 5010 nM
not listed: CP203 | CP238
inactive: all other assays above

Oc1cn2c(n1)Nc1ccc(Cl)c(Cl)c1C2
not listed: CP201
inactive: all other assays above

NC(=O)N/N=C/c1ccc([N+](=O)[O-])o1
active: CP237 10000 nM
inactive: CP192 | CP211

C[C@H](N)[C@H](O)c1cccc(O)c1
not listed: CP203
inactive: all other assays above

CC(=O)c1ccc2c(c1)N(CCCN(C)C)c1ccccc1S2
not listed: CP194 | CP203
inactive: all other assays above

CCCCN1CCCC[C@H]1C(=O)Nc1c(C)cccc1C
active: CP237 8910 nM
not listed: CP194 | CP203
inactive: all other assays above
